Mdm2-MdmX inh: inhibitors of human Mdm2/MdmX interaction. SaOS-2 split-luciferase Mdm2/MdmX complementation, luminescence. inhibition, % at 8 µM. AID 485346. actives 3% (n = 330,000). O15151+Q00987;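 active = inhibition of at least 50% at 8 µM in the primary screen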
Target sequence (O15151 whole entry, looked up): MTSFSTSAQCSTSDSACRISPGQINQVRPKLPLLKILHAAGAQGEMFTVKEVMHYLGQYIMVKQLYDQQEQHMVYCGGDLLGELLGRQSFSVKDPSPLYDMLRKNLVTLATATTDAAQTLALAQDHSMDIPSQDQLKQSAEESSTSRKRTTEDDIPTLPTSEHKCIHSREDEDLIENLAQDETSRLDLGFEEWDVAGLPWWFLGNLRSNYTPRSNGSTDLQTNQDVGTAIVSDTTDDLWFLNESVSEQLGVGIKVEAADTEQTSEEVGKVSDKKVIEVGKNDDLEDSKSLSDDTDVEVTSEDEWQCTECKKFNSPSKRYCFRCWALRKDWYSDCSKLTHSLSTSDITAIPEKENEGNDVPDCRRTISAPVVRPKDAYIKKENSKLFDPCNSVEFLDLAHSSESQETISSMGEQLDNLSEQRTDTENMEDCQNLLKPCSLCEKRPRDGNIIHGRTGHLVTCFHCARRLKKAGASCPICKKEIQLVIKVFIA
Target sequence (Q00987 whole entry, looked up): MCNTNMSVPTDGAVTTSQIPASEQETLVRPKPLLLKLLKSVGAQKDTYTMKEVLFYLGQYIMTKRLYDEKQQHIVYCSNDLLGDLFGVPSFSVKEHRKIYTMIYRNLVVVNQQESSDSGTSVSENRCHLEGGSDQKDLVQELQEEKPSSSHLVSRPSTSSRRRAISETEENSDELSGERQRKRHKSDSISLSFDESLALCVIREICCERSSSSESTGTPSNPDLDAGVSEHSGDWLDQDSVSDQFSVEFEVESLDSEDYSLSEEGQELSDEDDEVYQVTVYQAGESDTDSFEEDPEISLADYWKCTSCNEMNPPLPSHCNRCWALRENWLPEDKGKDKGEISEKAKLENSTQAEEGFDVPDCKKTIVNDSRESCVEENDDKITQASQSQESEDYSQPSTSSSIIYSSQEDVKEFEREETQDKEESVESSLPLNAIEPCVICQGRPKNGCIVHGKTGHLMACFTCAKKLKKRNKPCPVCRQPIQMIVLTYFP
CSC inhib: blocks cancer stem cells. AID 2717. actives 1.1% (n = 300,000). cancer stem cell-like cells viability, luminescence. inhibition, % at 7.5 µM; in the data active = inhibition above about 75%; tested in HMLE shEcad cells
MPTP inh: blocks calcium-induced mitochondrial swelling | isolated mouse mitochondria, Ca2+ swelling absorbance, 30 min | inhibition, % at 10 µM | actives 1.4% (n = 360,000);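 active = inhibition of 50% or more, scaled per plate between neutral and stimulator controls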;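 also: 0% = DMSO wells given calcium and 100% = 1 mM EGTA wells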
SKKanGAS inh: blocks kanamycin growth of S. pyogenes SKKanGAS strain. BacTiter-Glo, 6 h. inhibition, % at 7.5 µM. actives 1.3% (n = 300,000);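 active = mean replicate score, as percent of positive control median, at least 50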;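 also: strain carries kanamycin resistance gene driven by streptokinase promoter and grows in 40 µg/ml kanamycin; loss of luminescence reflects streptokinase promoter inhibition or plain growth inhibition; 0% = median of DMSO wells and 100% = positive control at its reference dose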
Beta apoptosis: beta cell apoptosis inhibition | INS-1E cytokine-induced death, ATP luminescence, 48 h; percent of positive-control rescue, neutral wells zero | protection from apoptosis, % (concentration not given with the values) | actives 0.8% (n = 300,000) | AID 435005;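 active = Every replicate reaches about 75%, or at least half do and their mean reaches it too, limit read from the data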;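 also: 0% = cytokine-treated negative control wells and 100% = positive control rescue; higher means more ATP so stronger rescue from cytokine killing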
NR3A LBD binder: modulators (binders) of human NR3A ligand-binding domain; AID 1259313; NR3A LBD differential scanning fluorimetry, Tm shift; 0% = protein alone, 100% = glycine-bound protein; Tm shift relative to glycine control, % at 25 µM; actives 2.5% (n = 340,000);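 active = melting temperature shift of at least 10% of the positive control shift, at one fixed dose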
Mdm2-MdmX conf: human Mdm2/MdmX binding inhibition, confirmed; shares compounds with Mdm2-MdmX inh; luminescent assay; inhibition, % at 8 µM; actives 55% (n = 10,000); in the data active = inhibition above about 40%
Full FLuc ctr: inhibits full-length luciferase, flagging false Mdm2/MdmX hits | shares compounds with Mdm2-MdmX inh | actives 77% (n = 6,200) | SaOS-2 full-length luciferase counterscreen, luminescence | inhibition, % at 8 µM;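 active = mean inhibition at 8 µM reaching about 37%, which flags the compound as non-specific, limit read from the data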;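 also: p53-null SaOS-2 cells with luciferase driven by a doxycycline-inducible promoter; compound on cells about two nights before reading with doxycycline added after day one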
Numbers without * were called inactive; . = no result shown. Rows were chosen to be rich in hits. Some 6.9% of all compounds tested hit in one or more screens of this group.

SMILES	Mdm2-MdmX inh	CSC inhib	MPTP inh	SKKanGAS inh	Beta apoptosis	NR3A LBD binder	Mdm2-MdmX conf	others
Cc1cc(C(=O)COC(=O)C2=NNC(=O)CC2)c(C)n1-c1ccccc1	22.9	.	-2.0	2.0	.	2.2	.
Cc1ccc(NC(=O)c2cccs2)cc1[N+](=O)[O-]	-16.9	-4.3	0.8	-5.5	11.3	1.9	.
Cc1[nH]c2c(C)cccc2c1CCNC(=O)c1ccc2c(c1[N+](=O)[O-])C(=O)c1ccccc1C2=O	74.7*	50.2	0.5	45.4	-7.1	-25.0	31.2
O=C(Cc1ccc(Nc2nc3ccc(Br)cc3[nH]2)cc1)NCCc1cccs1	15.6	7.7	6.1	6.1	2.6	8.3	.
Cc1ccc(O)c(C(=O)c2cnc3c(c2)CN(CCC(C)C)C(=O)N3)c1	54.5*	26.6	1.6	-0.7	16.1	0.8	23.4
CCN(CCNC(=O)C1CCN(Cc2nc(-c3cccc(Cl)c3)oc2C)CC1)c1ccccc1	51.6*	22.0	-3.0	-2.6	39.0	-2.8	50.8*	Full FLuc ctr=60.6*
CCN(CC)S(=O)(=O)c1cc(NC(=O)C2CCN(c3ncnc4sc(C)c(C)c34)CC2)ccc1Cl	90.0*	1.9	10.6	0.6	18.5	1.1	60.4*	Full FLuc ctr=48.9*
CCCCCCSc1ccc([C@H]2N[C@@](CC(C)C)(C(=O)OC)[C@H]3C(=O)N(C)C(=O)[C@@H]23)cc1OC	56.0*	38.4	2.3	28.7	7.4	3.6	0.3
COc1ccc(C2c3c(ncn(CCCN4CCOCC4)c3=N)Oc3ccc4ccccc4c32)cc1OC (stereo not given)	86.2*	-7.4	-3.0	0.0	-2.4	-1.4	51.2*	Full FLuc ctr=67.3*
CCCCC(CC)CNC(=O)Cn1c(=S)[nH]c2ncccc2c1=O (stereo not given)	-5.6	4.3	.	-3.0	2.8	.	.
COc1ccc2nc3cc(Cl)ccc3c(Nc3ccc(O)c(CN4CCN(C)CC4)c3)c2c1	.	.	6.8	.	.	-6.8	.
O=C(COC(=O)c1c2c(nc3ccccc13)/C(=C/c1cccc([N+](=O)[O-])c1)CCC2)NC1CCS(=O)(=O)C1 (stereo not given)	70.9*	67.0	1.7	17.0	11.3	10.9*	30.6
CC(C)Oc1ccc(C(=O)NC(=S)Nc2ccc(Cl)c(C(=O)O)c2)cc1	-16.0	-10.5	2.7	-10.8	-2.5	0.6	.
N/C(=N\OC(=O)C12CC3CC(CC(C3)C1)C2)c1ccncc1	83.7*	22.4	-2.1	6.8	.	-0.3	14.1
COc1ccc(-c2csc3ncnc(NCCN4CCOCC4)c23)cc1	60.7*	47.4	-1.3	-3.9	-16.3	-2.9	65.2*	Full FLuc ctr=36.1*
O=C(Nc1cc(C(F)(F)F)ccc1F)C1CCCCC1	-20.7	10.9	-1.5	1.0	-2.1	-1.2	.
Cn1cc(CN2CCc3c([nH]c4ccccc34)C2C(C)(C)C)cn1 (stereo not given)	-19.1	-6.5	-2.3	8.2	-3.7	-1.3	.
COc1ccc(Cl)cc1Nc1nc(NCCO)nc(N2CCCC2)n1	14.0	-11.0	-11.4	-3.2	-2.7	-0.9	.
Oc1ccccc1/C=N/[n+]1ccccc1	52.6*	0.6	1.3	-3.6	2.3	-1.3	52.9*	Full FLuc ctr=120.6*
COc1ccccc1CNC(=O)c1ccc(CS(=O)(=O)c2ccc(C)cc2)o1	11.5	3.2	-0.1	5.5	2.0	1.5	.
Cn1c(C(=O)N2CCN(c3ccc(F)cc3)CC2)cc2ccccc21	11.2	14.7	2.1	9.1	-4.3	-0.7	.
Cc1ccc2c(CN(C)Cc3ccc(Cl)cc3)cc(=O)oc2c1	8.6	-3.2	0.9	17.5	.	-0.3	.
COc1cc(/C=N/n2c(C)nc3ccccc3c2=O)cc(OC)c1O	7.5	-8.1	0.0	0.5	2.7	-0.5	.
Oc1c(N=NC(=S)Nc2ccccc2F)c2ccccc2n1Cc1ccc(Cl)cc1	53.5*	27.2	1.7	57.7*	38.4	-3.3	46.0*	Full FLuc ctr=68.5*
C=CC[C@@H](CC(=O)N(CCO)Cc1ccccc1)C(=O)N[C@H](COC(=O)[C@@H](CC=C)Cc1ccc(F)cc1)Cc1c[nH]c2ccccc12	88.3*	22.3	1.2	.	-4.2	3.2	5.8

Assay outcomes deposited in PubChem by several laboratories.
